These results are taken from PubChem BioAssay (Tox21).

Experiment [1] in a line: Human pregnane X receptor (PXR) small molecule agonists, qHTS cell viability counter screen (AID 1346977). Also: nearly all actives have a fitted effect of over 50% in size. Also: potency is read from the fitted curve at half-maximal effect. The method, boiled down: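 In each well, the PXR reporter HepG2 line was checked for viability: CellTiter-Fluor reagent added 23hr post-dosing, fluorescence read after 1hr incubation at 37C.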
(Quantitative high-throughput screening tests each substance at several concentrations.)

Experiment [2] in a line: Caspase-3/7 induction in HepG2 cells by small molecules, qHTS assay (AID 1346978). Also: nearly all actives have a fitted effect of over 15% in size. Also: potency is read from the fitted curve at half-maximal effect. The method, boiled down:
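Wild-type HepG2 cells, 2,000/well, settled 5 hr at 37 C and 5% CO2, then compound-treated for 17 hr; caspase-3/7 activity read by luminescent Caspase-Glo 3/7 after 30 min at room temperature.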

Experiment [3] can be described thus: Caspase-3/7 induction in CHO-K1 cells by small molecules, qHTS assay (AID 1346980). Also: nearly all actives have a fitted effect of over 15% in size. Also: potency is read from the fitted curve at half-maximal effect. The gist of the method: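 Wild-type CHO-K1 cells exposed to compounds for 17hr at 37 C, 5% CO2. Caspase-3/7 activity then measured by Caspase-Glo 3/7 luminescence after 30min at room temperature.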
Experiment [4] in a line: Caspase-3/7 induction in HepG2 cells by small molecules, qHTS cell viability counter screen (AID 1346981). Also: series mostly up to about 92 µM; nearly all actives have a fitted effect of over 30% in size. The gist of the method:
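Steps: seed 2,000 HepG2 cells per well; incubate 5 hr at 37 C; pin-add compounds in DMSO; incubate 16 hr; add CellTiter-Fluor; after 1 hr at 37 C and 5% CO2, read fluorescence.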

Experiment [5] deals with Nuclear receptor subfamily 1 group I member 2 (Homo sapiens) (UniProt O75469). The experiment in a line: Human pregnane X receptor (PXR) small molecule agonists, qHTS assay (AID 1346982). Also: nearly all actives have a fitted effect of over 35% in size. Also: potency is read from the fitted curve at half-maximal effect. The gist of the method: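 Agonist mode qHTS: PXR-Luc HepG2 cells plated 5 hr before DMSO-dissolved compounds were pinned in, cultured 24 hr at 37 C, 5% CO2; ONE-Glo luminescence readout.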

The target is the same in experiment [6]. The experiment in a line: CYP3A4 induction through human pregnane X receptor (PXR) by small molecules, qHTS assay (AID 1346984). Also: nearly all actives have a fitted effect of over 40% in size. The gist of the method:
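Steps: seed DPX-2 cells, 5 hr at 37C; pin-transfer compounds; 24 hr at 37C; add Luciferin-IPA (3uM final), 3 hr at 37C; add One-Glo, 30 min RT; read luminescence.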

Experiment [7] shares this target. The experiment in a line: Human pregnane X receptor (PXR) activation by small molecules, qHTS assay (AID 1346985). Also: nearly all actives have a fitted effect of over 40% in size. The method, boiled down: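 DPX-2 cells (HepG2 co-transfected with a PXR response element and a CYP3A4-promoter luciferase construct) were seeded at 2,000 per well, rested 5 hr at 37C, then exposed to DMSO-dissolved compounds for 24 hr. Activation was read as luciferase luminescence.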

Experiment [8] addresses Cytochrome P450 2D6 (Homo sapiens) (UniProt P10635). The experiment in a line: Cytochrome P450 Family 2 Subfamily D Member 6 (CYP2D6) small molecule antagonists: luciferase reporter qHTS assay (AID 1671196). Also: nearly all actives have a fitted effect of over 50% in size. Also: potency is read from the fitted curve at half-maximal effect. The method, boiled down:
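P450-Glo format: CYP2D6 converts a proluciferin substrate to luciferin in an NADPH-driven reaction lasting 1 h at room temperature. Light output, proportional to CYP2D6 activity, reflects interference by test chemicals.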

Experiment [9] addresses Cytochrome P450 2C19 (Homo sapiens) (UniProt P33261). The experiment in a line: Cytochrome P450 Family 2 Subfamily C Member 19 (CYP2C19) small molecule antagonists: luciferase reporter qHTS assay (AID 1671197). Also: nearly all actives have a fitted effect of over 65% in size. Also: potency is read from the fitted curve at half-maximal effect. The method, boiled down:
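P450-Glo CYP2C19 screening system; proluciferin substrate; DMSO compound stocks; 10 min RT preincubation; NADPH regeneration, 1 h at 37C; luciferin detection reagent, 20 min RT; luminescence as RLU.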
(Reporter assays use an easily measured gene product as a stand-in for the process of interest.)

In experiment [10] the target is Cytochrome P450 2C9 (Homo sapiens) (UniProt P11712). The experiment can be described thus: Cytochrome P450 Family 2 Subfamily C Member 9 (CYP2C9) small molecule antagonists: luciferase reporter qHTS assay (AID 1671198). Also: nearly all actives have a fitted effect of over 50% in size. Also: potency is read from the fitted curve at half-maximal effect. The gist of the method:
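P450-Glo proluciferin substrate with CYP2C9 enzyme; 10 min RT preincubation, then NADPH regeneration 1 h at 37C; luciferin detection reagent 20 min RT, luminescence in relative luminescence units.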

The target in experiment [11] is Cytochrome P450 1A2 (Homo sapiens) (UniProt P05177). The experiment can be described thus: Cytochrome P450 Family 1 Subfamily A Member 2 (CYP1A2) small molecule antagonists: luciferase reporter qHTS assay (AID 1671199). Also: nearly all actives have a fitted effect of over 50% in size. Also: potency is read from the fitted curve at half-maximal effect. The gist of the method: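 Inhibition of CYP1A2 conversion of proluciferin to luciferin, detected by luminescence. Reaction run 1 h at room temperature with NADPH regeneration after brief compound preincubation.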

Experiment [12] addresses Voltage-gated inwardly rectifying potassium channel KCNH2 (Homo sapiens) (UniProt Q12809). The experiment can be described thus: Human Ether-a-go-go-Related Gene (hERG) channel small molecule antagonists: fluorescence cell-based qHTS assay (AID 1671200). The gist of the method: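 In this thallium-flux screen, overnight-cultured U2OS cells bearing the channel are dye-loaded in darkness for an hour, rested 10 min at room temperature, and then monitored kinetically at 480/540 nm for two minutes post-stimulus.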
On the technique in general: The hERG channel carries a current that helps repolarise heart muscle cells.

Experiment [13] concerns the target Cytochrome P450 3A4 (Homo sapiens) (UniProt P08684). The experiment can be described thus: Cytochrome P450 Family 3 Subfamily A Member 4 (CYP3A4) small molecule antagonists: luciferase reporter qHTS assay (AID 1671201). The gist of the method:
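CYP3A4 activity was followed with a P450-Glo proluciferin substrate. Test compounds in DMSO were preincubated 10 min; NADPH regeneration then ran 1 h, and light output was read 20 min after detection reagent.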

Experiment [14] can be described thus: Caspase-3/7 induction in CHO-K1 cells by small molecules, qHTS cell viability counter screen (AID 1346979). Also: nearly all actives have a fitted effect of over 35% in size. Also: potency is read from the fitted curve at half-maximal effect. The method, boiled down: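 Following a 5hr settling period, CHO-K1 cells at 1,500 per well received DMSO-dissolved compounds. Cell viability was quantified 16hr later by CellTiter-Fluor fluorescence, measured after 1hr with reagent at 37C.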
Experiment [15] addresses Nuclear receptor subfamily 1 group I member 2 (Rattus norvegicus) (UniProt Q9R1A7). The experiment in a line: Rat pregnane X receptor (rPXR) activation by small molecules, qHTS assay (AID 1346983). Also: potency is read from the fitted curve at half-maximal effect; nearly all actives have a fitted effect of over 20% in size. Particulars: rPXR luciferase reporter cells, One-Glo luminescence, 24 h; max activation: stronger effect = higher value. The method, boiled down:
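Cell-based rPXR activation assay: rPXR cells, 2,000 per well, rested 5hr at 37 C, then exposed to compounds in DMSO for 24 hr at 37 C. Luciferase activity read by One-Glo luminescence after 30 min at room temperature.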

Molecules are shown by their SMILES. Values joined by “and” are separate entries in the source; they are usually repeats but may differ in a detail not shown here. Equal entries are not always repeated. Results filed as inconclusive are left out. More than one record can exist for a structure, and the calls need not agree. Active and inactive are the calls of the source. Calls follow the shape of the dose curve; as a rule, active = well fitted curve in the direction sought with a large enough effect in the repeat runs; inconclusive = weak or mixed curves; inactive = no such curve, though single readings can be large; an effect the other way counts as inactive or inconclusive.

Voltage-gated inwardly rectifying potassium channel KCNH2 (Homo sapiens), sequence (Q12809 whole entry, looked up): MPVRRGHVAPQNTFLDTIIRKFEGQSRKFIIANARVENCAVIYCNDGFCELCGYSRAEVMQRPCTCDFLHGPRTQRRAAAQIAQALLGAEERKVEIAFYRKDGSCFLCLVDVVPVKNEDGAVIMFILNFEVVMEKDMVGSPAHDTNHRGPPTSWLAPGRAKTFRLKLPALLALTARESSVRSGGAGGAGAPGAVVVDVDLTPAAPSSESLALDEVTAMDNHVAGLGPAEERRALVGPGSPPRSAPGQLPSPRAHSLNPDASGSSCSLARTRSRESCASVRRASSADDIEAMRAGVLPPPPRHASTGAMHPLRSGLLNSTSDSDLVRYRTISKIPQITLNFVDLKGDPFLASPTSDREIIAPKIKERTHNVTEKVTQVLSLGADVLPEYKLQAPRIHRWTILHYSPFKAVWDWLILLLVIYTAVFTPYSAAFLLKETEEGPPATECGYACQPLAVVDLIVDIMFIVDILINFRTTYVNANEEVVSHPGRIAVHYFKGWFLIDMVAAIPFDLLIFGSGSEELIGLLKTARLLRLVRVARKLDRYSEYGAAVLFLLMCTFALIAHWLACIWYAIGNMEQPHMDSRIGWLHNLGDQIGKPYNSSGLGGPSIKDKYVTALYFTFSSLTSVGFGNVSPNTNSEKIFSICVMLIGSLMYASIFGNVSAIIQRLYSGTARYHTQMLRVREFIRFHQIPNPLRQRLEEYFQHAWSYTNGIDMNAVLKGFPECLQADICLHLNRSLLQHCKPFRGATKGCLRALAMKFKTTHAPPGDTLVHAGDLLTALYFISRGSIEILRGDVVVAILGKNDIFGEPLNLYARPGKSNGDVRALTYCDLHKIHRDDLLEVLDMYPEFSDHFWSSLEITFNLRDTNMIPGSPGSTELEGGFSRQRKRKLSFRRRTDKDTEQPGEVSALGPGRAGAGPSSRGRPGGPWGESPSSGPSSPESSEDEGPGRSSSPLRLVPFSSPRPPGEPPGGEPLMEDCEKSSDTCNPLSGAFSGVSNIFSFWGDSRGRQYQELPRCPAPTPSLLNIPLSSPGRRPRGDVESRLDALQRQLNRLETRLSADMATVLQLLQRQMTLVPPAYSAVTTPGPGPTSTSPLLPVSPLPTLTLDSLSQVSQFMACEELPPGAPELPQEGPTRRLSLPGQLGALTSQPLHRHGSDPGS
Nuclear receptor subfamily 1 group I member 2 (Homo sapiens), sequence (O75469 whole entry, looked up): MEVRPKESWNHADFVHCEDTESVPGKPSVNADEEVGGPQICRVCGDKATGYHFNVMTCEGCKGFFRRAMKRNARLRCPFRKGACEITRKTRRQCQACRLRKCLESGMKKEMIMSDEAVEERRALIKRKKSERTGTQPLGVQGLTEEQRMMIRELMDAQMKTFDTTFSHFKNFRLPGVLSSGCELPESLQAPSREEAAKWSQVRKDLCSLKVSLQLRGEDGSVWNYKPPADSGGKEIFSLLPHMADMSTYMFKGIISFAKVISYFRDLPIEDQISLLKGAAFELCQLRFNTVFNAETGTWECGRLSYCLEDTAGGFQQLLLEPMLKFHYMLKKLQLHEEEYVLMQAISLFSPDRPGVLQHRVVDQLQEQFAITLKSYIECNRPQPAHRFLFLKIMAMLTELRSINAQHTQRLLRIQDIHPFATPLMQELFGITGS
Cytochrome P450 2D6 (Homo sapiens), sequence (P10635 whole entry, looked up): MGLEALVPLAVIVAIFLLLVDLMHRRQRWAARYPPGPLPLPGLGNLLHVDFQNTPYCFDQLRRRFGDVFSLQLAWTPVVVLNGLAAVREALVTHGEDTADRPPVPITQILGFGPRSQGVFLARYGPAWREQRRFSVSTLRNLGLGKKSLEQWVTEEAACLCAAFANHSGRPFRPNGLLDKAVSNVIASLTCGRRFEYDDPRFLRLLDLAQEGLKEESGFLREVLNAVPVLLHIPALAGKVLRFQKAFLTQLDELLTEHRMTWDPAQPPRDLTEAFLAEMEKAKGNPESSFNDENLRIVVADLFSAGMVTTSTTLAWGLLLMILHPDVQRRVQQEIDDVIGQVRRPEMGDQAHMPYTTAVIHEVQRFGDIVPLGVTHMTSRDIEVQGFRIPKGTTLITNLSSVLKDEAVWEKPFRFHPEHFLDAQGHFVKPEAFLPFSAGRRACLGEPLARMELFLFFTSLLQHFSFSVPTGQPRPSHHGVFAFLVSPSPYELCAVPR
Cytochrome P450 2C9 (Homo sapiens), sequence (P11712 whole entry, looked up): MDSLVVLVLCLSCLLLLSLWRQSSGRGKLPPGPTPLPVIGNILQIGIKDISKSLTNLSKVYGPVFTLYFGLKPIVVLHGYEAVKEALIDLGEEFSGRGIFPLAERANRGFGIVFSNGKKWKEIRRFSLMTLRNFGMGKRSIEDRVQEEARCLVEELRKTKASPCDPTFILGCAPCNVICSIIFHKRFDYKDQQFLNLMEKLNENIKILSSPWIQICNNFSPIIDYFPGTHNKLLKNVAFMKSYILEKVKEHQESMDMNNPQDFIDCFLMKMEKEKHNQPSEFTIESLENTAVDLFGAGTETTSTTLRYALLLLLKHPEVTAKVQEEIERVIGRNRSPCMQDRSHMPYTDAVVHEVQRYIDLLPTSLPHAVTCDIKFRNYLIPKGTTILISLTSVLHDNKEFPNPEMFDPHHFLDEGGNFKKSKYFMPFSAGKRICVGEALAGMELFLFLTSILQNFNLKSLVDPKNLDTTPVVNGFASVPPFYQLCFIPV
Cytochrome P450 1A2 (Homo sapiens), sequence (P05177 whole entry, looked up): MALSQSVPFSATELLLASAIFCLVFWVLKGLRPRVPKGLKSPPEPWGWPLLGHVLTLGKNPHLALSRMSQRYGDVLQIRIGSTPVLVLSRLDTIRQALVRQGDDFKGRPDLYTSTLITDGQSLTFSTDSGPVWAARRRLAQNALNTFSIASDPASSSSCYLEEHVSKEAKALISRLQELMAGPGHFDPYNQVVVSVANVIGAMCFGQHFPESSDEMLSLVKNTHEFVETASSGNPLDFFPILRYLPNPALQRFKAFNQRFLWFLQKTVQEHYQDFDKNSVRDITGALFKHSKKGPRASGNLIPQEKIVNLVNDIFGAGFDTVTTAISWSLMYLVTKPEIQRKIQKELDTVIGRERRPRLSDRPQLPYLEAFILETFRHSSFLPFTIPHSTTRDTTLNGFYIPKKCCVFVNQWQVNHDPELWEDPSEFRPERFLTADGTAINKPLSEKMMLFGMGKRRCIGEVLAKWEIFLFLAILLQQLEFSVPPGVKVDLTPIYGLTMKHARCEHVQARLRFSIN
Cytochrome P450 2C19 (Homo sapiens), sequence (P33261 whole entry, looked up): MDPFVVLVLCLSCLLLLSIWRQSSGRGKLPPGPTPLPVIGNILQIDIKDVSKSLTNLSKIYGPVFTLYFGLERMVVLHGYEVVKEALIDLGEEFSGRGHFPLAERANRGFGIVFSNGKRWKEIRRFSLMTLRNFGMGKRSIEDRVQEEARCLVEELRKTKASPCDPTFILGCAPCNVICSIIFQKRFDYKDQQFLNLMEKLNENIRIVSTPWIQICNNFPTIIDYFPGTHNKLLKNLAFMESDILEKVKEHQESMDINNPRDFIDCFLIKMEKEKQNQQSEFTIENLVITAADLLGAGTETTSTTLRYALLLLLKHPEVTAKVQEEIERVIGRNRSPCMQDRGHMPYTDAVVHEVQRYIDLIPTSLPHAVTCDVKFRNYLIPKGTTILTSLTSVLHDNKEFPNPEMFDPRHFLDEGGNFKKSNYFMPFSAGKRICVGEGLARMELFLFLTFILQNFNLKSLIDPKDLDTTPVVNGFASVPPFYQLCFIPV
Cytochrome P450 3A4 (Homo sapiens), sequence (P08684 whole entry, looked up): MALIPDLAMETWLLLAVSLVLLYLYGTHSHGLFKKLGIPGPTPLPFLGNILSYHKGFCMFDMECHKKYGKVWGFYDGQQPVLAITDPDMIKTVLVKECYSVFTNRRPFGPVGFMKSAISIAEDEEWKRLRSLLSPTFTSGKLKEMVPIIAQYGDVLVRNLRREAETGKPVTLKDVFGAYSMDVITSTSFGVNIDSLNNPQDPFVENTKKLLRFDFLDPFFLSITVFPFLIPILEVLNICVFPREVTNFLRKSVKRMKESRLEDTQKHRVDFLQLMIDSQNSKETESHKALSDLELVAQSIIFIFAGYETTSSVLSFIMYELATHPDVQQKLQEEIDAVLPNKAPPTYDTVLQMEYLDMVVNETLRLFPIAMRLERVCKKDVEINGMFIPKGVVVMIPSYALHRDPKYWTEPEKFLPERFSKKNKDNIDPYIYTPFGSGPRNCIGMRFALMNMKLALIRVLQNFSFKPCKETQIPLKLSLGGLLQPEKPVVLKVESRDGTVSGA
Nuclear receptor subfamily 1 group I member 2 (Rattus norvegicus), sequence (Q9R1A7 whole entry, looked up): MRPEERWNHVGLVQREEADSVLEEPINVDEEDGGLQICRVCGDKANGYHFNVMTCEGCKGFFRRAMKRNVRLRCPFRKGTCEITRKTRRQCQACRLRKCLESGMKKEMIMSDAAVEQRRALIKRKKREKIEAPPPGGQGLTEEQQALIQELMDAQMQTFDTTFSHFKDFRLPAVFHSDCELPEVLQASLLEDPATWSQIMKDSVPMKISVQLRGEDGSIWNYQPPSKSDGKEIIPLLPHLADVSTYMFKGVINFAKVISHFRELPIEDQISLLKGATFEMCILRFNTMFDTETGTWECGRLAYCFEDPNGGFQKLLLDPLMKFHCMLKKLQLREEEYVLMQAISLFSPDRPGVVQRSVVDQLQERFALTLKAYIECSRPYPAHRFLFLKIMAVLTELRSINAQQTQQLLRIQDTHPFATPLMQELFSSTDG

Turning to `CC(=O)O[C@]1(C(C)=O)CC[C@H]2[C@@H]3C=C(Cl)C4=CC(=O)[C@@H]5C[C@@H]5[C@]4(C)[C@H]3CC[C@@]21C`, the Potency entry in [1], in experiment [2], in [3], in experiment [4], in experiment [6] and in [7] was “inactive” throughout. Further, the Potency result in experiment [8], in experiment [11], in [12] and in experiment [13] was “inactive” throughout. Moreover, the Potency was 61.1 µM (active) and inactive in [5]; “inactive and 39.9 µM (active)” in experiment [9]; 15.9 µM (active) and 31.7 µM (active) and 13.8 µM (active) in experiment [10].

Regarding `NNc1ccc(C(=O)O)cc1`, the Potency result in [1], in [2], in [14], in experiment [3], in experiment [4] and in experiment [12] was “inactive” throughout. In addition, in experiment [13], the Potency entry is “inactive”. Besides, the Potency in experiment [5] was 43.9 nM (active) and 27.6 nM (active); in experiment [9] it was 32.1 µM (active) and 40.3 µM (active); in [10], 10.2 µM (active); in experiment [11] it was 32.1 µM (active) and 32 µM (active).

As for `O=C(/C=C/C=C/c1ccc2c(c1)OCO2)N1CCCCC1`, the Potency entry in experiment [1], in experiment [2], in experiment [3], in [4] and in experiment [12] was “inactive” throughout. For the same compound, the Potency in experiment [5] was 10.9 µM (active); in [8], 63.4 µM (active) and 44.8 µM (active); in experiment [10], 12.7 µM (active) and 35.6 µM (active); in experiment [11], 28.3 µM (active) and 22.4 µM (active).

Take `CC(C)Oc1ccc2c(=O)c(-c3ccccc3)coc2c1`: the Potency result in [1], in experiment [2], in experiment [3], in experiment [4], in experiment [6] and in experiment [8] was “inactive” in each case. For the same compound, the Potency entry in experiment [12] and in experiment [13] was “inactive” in each case. Moreover, the Potency is 2.98 µM (active) and 1.06 µM (active) in experiment [5]; 0.316 µM (active) in experiment [15]; 17.4 µM (active) and 27.5 µM (active) in experiment [10]; 12.3 µM (active) and 6.45 µM (active) in experiment [11].

Turning to `CC(C)CC(C)(O)C#CC(C)(O)CC(C)C` (stereo not given), the Potency is 31.6 µM (active) and inactive in experiment [1]; 15 µM (active) and inactive in experiment [14]; 42.4 µM (active) and inactive in experiment [3]. In addition, the Potency result in [2], in [4] and in experiment [12] was “inactive” throughout.

For the compound `Cc1cccc(C(=O)O)c1`, the Potency in [1] is 14.1 µM (active); in experiment [2] it was 13.5 µM (active) and inactive; in experiment [14], 3.4 µM (active) and inactive; in experiment [5], 9.57 µM (active) and inactive. Also, the Potency entry in [3], in experiment [8], in experiment [10], in [11], in experiment [12] and in [13] was “inactive” each time.

Regarding `CC(CCC(=O)O)(c1ccc(O)cc1)c1ccc(O)cc1`, the Potency result in experiment [1], in experiment [2], in experiment [14], in experiment [3], in [4] and in [5] was “inactive” throughout. Besides, the Potency result in [11], in [12] and in [13] was “inactive” throughout. In experiment [8], the Potency entry is “inactive and 25.2 µM (active)”.

Turning to `CC(C(=O)O)c1cccc(C(=O)c2ccccc2)c1` (stereo not given), the Potency entry in experiment [2], in [14], in experiment [3], in [4], in [8] and in experiment [12] was “inactive” each time. In experiment [13], the Potency result was “inactive”. In addition, the Potency in experiment [9] is 39.9 µM (active); in experiment [10], 31.7 µM (active) and 30.9 µM (active); in experiment [11], “inactive and 24.5 µM (active)”.

Turning to `O=c1oc(=O)c2cc3c(=O)oc(=O)c3cc12`, the Potency result in [1], in experiment [2], in experiment [14], in experiment [3], in experiment [4] and in experiment [8] was “inactive” in each case. Besides, the Potency result in experiment [10], in [11] and in experiment [12] was “inactive” in each case.
